GCN5L2 inh: qHTS Assay for Inhibitors of GCN5L2; Histone acetyltransferase KAT2A (Homo sapiens), Q92830; GCN5L2 HAT assay, ThioGlo1 CoA-SH fluorescence; Potency, µM (highest dose often 58.9 µM), without a hit: at the top dose activity change, negative = inhibition, usual class: inhibitors; 390,000 compounds, 0.21% hits; note: potency is the fitted concentration of half-maximal effect; % is set by controls: 0 for no effect and ±100 for the full control effect
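Titration-based screen in which CoA formation is detected via maleimide probe ThioGlo1 (50uM) turning fluorescent on thiol reaction; substrates H3(1-25) 75uM and acetyl-CoA 70uM, GCN5L2 20nM, 20 min incubation at room temperature.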
PLK1 PBD block: qHTS for Inhibitors of PLK1-PDB (polo-like kinase 1 - polo-box domain): Primary Screen | Serine/threonine-protein kinase PLK1 (Homo sapiens), P53350 | Plk1 PBD binding of FITC phosphopeptide, fluorescence polarization | Potency, µM, for the others: max response, negative = inhibition, hits mostly inhibitors | 360,000 compounds, 2.8% hits; note: potency is the fitted concentration of half-maximal effect; series mostly up to about 57 µM; % is set by controls: 0 for no effect and ±100 for the full control effect; nearly all actives have a fitted effect of over 65% in size
Target sequence (P53350 whole entry, looked up, the tested form may be a part): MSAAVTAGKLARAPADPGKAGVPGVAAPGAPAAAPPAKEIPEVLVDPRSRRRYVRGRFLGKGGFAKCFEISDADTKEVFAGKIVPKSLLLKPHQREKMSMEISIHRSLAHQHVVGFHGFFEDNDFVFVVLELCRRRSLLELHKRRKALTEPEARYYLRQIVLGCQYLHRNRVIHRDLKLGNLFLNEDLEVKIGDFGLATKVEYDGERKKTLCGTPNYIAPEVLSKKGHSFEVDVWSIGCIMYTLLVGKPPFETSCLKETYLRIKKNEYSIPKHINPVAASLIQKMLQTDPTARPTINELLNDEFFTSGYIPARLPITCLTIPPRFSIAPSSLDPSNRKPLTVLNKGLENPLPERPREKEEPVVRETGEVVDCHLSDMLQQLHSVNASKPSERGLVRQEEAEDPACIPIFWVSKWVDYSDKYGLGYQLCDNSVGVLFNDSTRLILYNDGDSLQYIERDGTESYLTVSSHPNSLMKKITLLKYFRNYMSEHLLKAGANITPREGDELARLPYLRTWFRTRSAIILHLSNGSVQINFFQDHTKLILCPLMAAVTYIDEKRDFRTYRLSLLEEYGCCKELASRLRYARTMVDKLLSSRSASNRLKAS
JMJD2A Tudor: qHTS Assay for Inhibitors of JMJD2A-Tudor Domain. Lysine-specific demethylase 4A (Homo sapiens), O75164. AlphaScreen JMJD2A-Tudor / H3K4me3 peptide binding. Potency, µM (doses to about 114 µM), for inactives: top-dose activity change, negative = inhibition, usual class: inhibitors. 390,000 compounds, 4.4% hits. AID 504339, 2011; note: potency is the fitted concentration of half-maximal effect; % is set by controls: 0 for no effect and ±100 for the full control effect; nearly all actives have a fitted effect of over 50% in size
BAZ2B block: qHTS Assay for Inhibitors of BAZ2B | Bromodomain adjacent to zinc finger domain protein 2B (Homo sapiens), Q9UIF8 | AlphaScreen BAZ2B-H3K14Ac peptide displacement | Potency, µM (top dose mostly 114 µM), inactives show top-dose activity change, negative = inhibition, usual class: inhibitors | 360,000 compounds, 4.4% hits | AID 504333, 2011; note: potency is the fitted concentration of half-maximal effect; % is set by controls: 0 for no effect and ±100 for the full control effect; nearly all actives have a fitted effect of over 60% in size
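AlphaScreen displacement of biotin-H3(5-23)K14Ac peptide (50 nM final) from BAZ2B (50 nM final) in PBS pH 7.4, 0.01% Tween-20; complex preformed 30 min RT, then compounds (top 110 uM) 30 min RT, beads 20 min dark.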
HP1b binding inh: HTS for Inhibitors of HP1-beta Chromodomain Interactions with Methylated Histone Tails | 390,000 compounds, 0.56% hits | Chromobox protein homolog 1 (Homo sapiens), P83916 | Potency, µM (doses to about 114 µM), without a hit: top-dose activity change, negative = inhibition, most hits filed as inhibitors | AlphaScreen HP1-beta / biotin-H3K9me3 peptide binding; note: potency is the fitted concentration of half-maximal effect; nearly all actives have a fitted effect of over 70% in size
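Compound inhibition of the preformed complex between 50 nM HP1-beta and 50 nM biotinylated H3K9me3 peptide was read by AlphaScreen. Buffer was PBS pH 7.4 with 0.01% Tween-20. Incubations ran 30 min at room temperature, with 10 ug/mL donor/acceptor beads.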
PI5P4K alpha inh: qHTS for Inhibitors of phosphatidylinositol 5-phosphate 4-kinase (PI5P4K); 330,000 compounds, 1.2% hits; PI5P4Kalpha enzyme, ADP-Glo luminescence, 60 min; hits give low values; AID 652105, 2013; max response, %; Phosphatidylinositol 5-phosphate 4-kinase type-2 alpha (Homo sapiens), P48426; active = max response of -50% or lower; inconclusive = between -30% and -50%; inactive = -30% or higher; note: value at the top dose of about 77 µM; % is set by controls: 0 for no effect and ±100 for the full control effect
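Compounds were pin-transferred onto PI5P4Kalpha and substrate in HEPES pH 7.4 buffer with EGTA, CHAPS and 5% DMSO. ATP (5 microM final) started the reaction, which ran 60 minutes at room temperature before ADP-Glo detection.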
* hit, by the source's call; u = inconclusive; x = not tested or not shown; [ ] = another dose, or the depositor's remark. The list is not random: actives were taken first. Their share in the collection is about 7%. Unless noted, calls come from the whole dose curve; as a rule, active = well fitted curve in the direction sought with a large enough effect; inconclusive = small, poorly fitted or top-dose-only effect, or another doubt; inactive = no such curve, though single readings can be large; an effect the other way counts as inactive or inconclusive.

SMILES | GCN5L2 inh | PLK1 PBD block | JMJD2A Tudor | BAZ2B block | HP1b binding inh | PI5P4K alpha inh
COCCNC(=O)C1CCCN(Cc2ccccc2)CC1 (stereo not drawn) | x | -9% | x | x | x | 1
COc1cc(/C=C2\SC(=Nc3ccc(O)cc3)NC2=O)cc(OC)c1O | 2% | -3% | -8% | -13% | 7% | u
Cc1[nH][nH]c(=O)c1C(c1ccc(Br)cc1)c1c(C)[nH][nH]c1=O | -9% | u | -16% | -6% | 29% | -1
O=C(NCc1n[nH]c(=S)n1-c1ccc(F)cc1)c1ccc(S(=O)(=O)N2CCCC2)cc1 | -16% | -5% | 28µM* | -3% | 19% | x
O=C(N/N=C/c1ccccc1O)C1SCCCS1 | -2% | 4% | u | 79µM* | 47% | -1
O=C(CSc1n[nH]c(=O)[nH]c1=O)N1CCCCCC1 | -20% | 27µM* | -12%[11.4 µM] | -1% | u | -14
O=C(CSc1nnc(NC(=O)C2CC2)s1)Nc1cccc(F)c1 | 2% | 0% | -7% | -36% | 31% | -4
CCCCN(CCCC)C1=C(C(=O)c2ccccc2)N(C)S(=O)(=O)c2ccccc21 | -10% | x | -32% | -16% | 8% | x
Cc1cccc2sc(NC(=O)C3CCN(S(=O)(=O)c4cc([N+](=O)[O-])ccc4Cl)CC3)nc12 | -17% | u | 14µM* | u | u | u
CCOC(=O)c1cc(S(=O)(=O)Nc2ccc(C)cc2Cl)[nH]n1 | -10% | x | -33% | 79µM* | 13%[57 µM] | x
Cc1onc(-c2ccccc2Cl)c1C(=O)Nc1sc2c(c1C#N)CCC2 | -6% | 27µM* | u | -32% | u | u
O=C(NNC(=O)c1cc(O)c(O)c(O)c1)NC1CCCCC1 | -9% | u | 10µM* | 56µM* | -30% | -9
COc1ccccc1CCN=C(N)NS(=O)(=O)c1ccc(C)c(C)c1 | -23% | -11% | -19% | -3% | 17% | 0
Cc1cc(C)c(OCCN2CCCC2)c(Cl)c1 | -7% | -8% | -100% | -32% | -22% | 0
CN(C)c1ccc(/C=C/C=C2/SC(=S)N(c3ccccc3)C2=O)cc1 | 0% | -3% | 5.6µM* | u | -92% | u
CN(C)CC(=O)c1c[nH]c2ccccc12 | -7% | -5% | 50µM* | -23% | 19% | 3
O=C(CSc1ccc(Cl)cc1)N1CCOCC1 | 0% | -11% | -17% | 2% | 41% | 8
O=C(CSCc1ccc(F)cc1)Nc1ccc(F)cc1 | -6% | -13% | 3% | -2% | 51% | 1
CNc1ccc(S(=O)(=O)NCC(=O)NCCCc2ccccc2)cc1[N+](=O)[O-] | -5% | 6µM* | u | 50µM* | 1% | 4
Cc1cccc(OCc2n[nH]c(=S)o2)c1C | 7% | -4% | -13% | 56µM* | 50% | -12
COc1cc(CN2CCC(C(=O)NC3CCCC3)CC2)ccc1O | 1% | -3% | u | 32µM* | u | -5
c1ccc(C(c2nnnn2C2CCCC2)N2CCCCCC2)nc1 (stereo not drawn) | 0% | -5% | 50µM* | 50µM* | 7% | x
C[C@@H]1NS(=O)(=O)[C@H]2C[C@@H]3C=C[C@]2(O3)[C@H]1OC(=O)c1ccc(C(C)(C)C)cc1 | -1% | -19% | -23% | 0% | 19% | 6
Cc1cccc(NC(=O)C2C(c3ccccc3)C2(Cl)Cl)c1 (stereo not drawn) | -27% | 0% | 23% | 2% | 83% | 7
O=C(O)CSc1ncnc2sc(-c3ccccc3)cc12 | -8% | -12% | -8% | -5% | 20% | -78*
SMILES | GCN5L2 inh | PLK1 PBD block | JMJD2A Tudor | BAZ2B block | HP1b binding inh | PI5P4K alpha inh
CC1C(C#N)=C(SCC(N)=O)NC2=C1C(=O)CC(C)(C)C2 (stereo not drawn) | -4% | 27µM* | u | 10% | 3% | -6
O=C(Cn1cncn1)NCc1cccc2ccccc12 | 3.5µM* | -4% | 22% | 7% | 20% | 0
Cc1ccc(C(=O)N/N=C/c2c(O)ccc3ccccc23)cn1 | -26% | 40% | u | 0% | 41% | 0
COc1ccccc1-c1nnc2n1N=C(c1ccc(O)c(O)c1)CS2 | 57% | -10% | u | 50µM* | -2% | u
COc1ccccc1C(=O)NCCC(=O)N1CC(C)OC(C)C1 (stereo not drawn) | x | -1% | -8% | x | 44% | -8
Cc1cc(/C=C2\SC(=S)NC2=O)c(C)n1-c1ccccc1 | -21% | u | 14µM* | u | -20% | -83*
CC(C)CN(Cc1cc(=O)oc2cc(-c3ccccc3)c(O)cc12)CC(C)C | -15% | 30µM* | -4%[11.4 µM] | 1% | 12% | -3
COc1ccc(NC(=O)N(C)C[C@H]2OCc3cnnn3CCCC(=O)N([C@@H](C)CO)C[C@H]2C)c(OC)c1 | x | 7% | x | x | x | -2
Cc1ccc(C)c(C(=O)NCCN(C)C)c1 | -8% | -2% | 2% | 8% | 35% | -6
CN(c1ccc([N+](=O)[O-])cc1C(N)=O)C1CCCCC1 | -3% | -12% | -13% | 79µM* | 20% | 5
N#Cc1c(=O)c2nc(NCCCO)ncc2n2c(=O)c3ccccc3[nH]c12 | -19% | -16% | 56µM* | 13µM* | 28% | -65*
COc1ccc(NC(=O)CSc2nnc(C3CC3)n2C)cc1 | -5% | 24µM* | 10µM* | 2% | 6% | -28
COc1ccc2oc(C(=O)NCC(c3ccco3)N(C)C)c(C)c2c1 (stereo not drawn) | -1% | -5% | -27% | 50µM* | -9% | 0
Cc1nc2ccc(NC(=O)c3ccc4ccccc4n3)cc2s1 | -16% | -3% | -16% | -1% | 36% | -12
NCCCNc1ccc(Br)cn1 | x | x | -9% | x | 26% | x

From PubChem
